Drawing on PubChem BioAssay (EPA / NIEHS), this text covers AC50 and outcome for 25 compounds.

The structures appear in SMILES notation. Active and inactive are the calls of the source. How the source made its calls: active means hit-call score of the fitted dose curve at least 0.9, where 1 is the maximum; inactive means score below 0.9.

A short description of test [1]: ATG_PXRE_CIS: Attagene CIS-FACTORIAL HepG2 Assay for human Pregnane X Receptor Element (PXRE) (AID 2282957). As to conditions: HepG2 Attagene CIS-FACTORIAL PXRE reporter, mRNA; actives raise or lower the signal. The gist of the method: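 Transiently transfected HepG2 cells were dosed and incubated for 24 h. RNA was then isolated, DNase-treated, reverse-transcribed and reporter sequences amplified. Labeled, HpaI-digested fragments were quantified by capillary electrophoresis against DMSO.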

Test [2] is described as follows: ATG_PPRE_CIS: Attagene CIS-FACTORIAL HepG2 Assay for human Peroxisome Proliferator-activated Response Element (PPRE) (AID 2282958). As to conditions: HepG2 PPRE cis-element reporter, Attagene transcription factor profiling; actives raise or lower the signal. The gist of the method:
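Endogenous PPRE-driven transcription is measured in HepG2 cells carrying transfected multi-reporter constructs. Reporter transcripts are quantified by RT-PCR, HpaI digestion and capillary electrophoresis 24 h after dosing. DMSO baseline, bidirectional fit.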

The nature of test [3]: ATG_RORE_CIS: Attagene CIS-FACTORIAL HepG2 Assay for human RAR-related Orphan Receptor Element (RORE) (AID 2282959). As to conditions: HepG2 Attagene cis-factorial RORE reporter, mRNA; actives raise or lower the signal. The gist of the method: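 RORE reporter transcripts reflecting endogenous factor activity were read after 24 h compound exposure of transfected HepG2 cells, using reverse transcription, PCR, fluorescent labelling and capillary electrophoresis sizing. Gain or loss fitted against DMSO.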

Test [4] can be described thus: ATG_Sox_CIS: Attagene CIS-FACTORIAL HepG2 Assay for human SRY-box transcription factor (SOX) (AID 2282960). As to conditions: HepG2 Attagene cis-factorial SOX reporter, mRNA; actives raise or lower the signal. The method, boiled down: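 Reporter transcripts, measured by RT-PCR and capillary electrophoresis of labelled fragments, report endogenous SOX transcription factor activity. Transiently transfected human HepG2 cells receive chemical for 24 h; changes in either direction are fitted relative to DMSO.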

Test [5] is described as follows: ATG_SREBP_CIS: Attagene CIS-FACTORIAL HepG2 Assay for human Sterol Regulatory Element Binding (SREBP) (AID 2282962). As to conditions: HepG2 Attagene cis-factorial SREBP reporter, mRNA; actives raise or lower the signal. The gist of the method: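 Twenty-four hours after chemical dosing of transfected HepG2 cultures, reporter RNA was converted to cDNA, amplified, end-labelled with 6-FAM and resolved by capillary electrophoresis. Responses were fitted relative to DMSO.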

In test [6] the target is Signal transducer and activator of transcription 3 (Homo sapiens) (UniProt P40763). Kind of test: ATG_STAT3_CIS: Attagene CIS-FACTORIAL HepG2 Assay for human Signal Transducer and Activator of Transcription 3 (STAT3) (AID 2282963). As to conditions: HepG2, Attagene cis-factorial STAT3 reporter transcription; actives raise or lower the signal. The method, boiled down: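 Transcript-level reporter assay. HepG2 transient MRTU transfection, 24 h exposure, fluorescence detection after RT-PCR and CE; DMSO baseline.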

Test [7] in a line: ATG_TA_CIS: Attagene CIS-FACTORIAL HepG2 Assay for human TA Basal Promoter (AID 2282964). As to conditions: HepG2 Attagene CIS-factorial TA basal promoter reporter; actives raise or lower the signal. The method, boiled down:
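Steps: transfect HepG2 with MRTUs; dose 24 h; isolate RNA, DNase-treat, reverse-transcribe; PCR and FAM-label reporter cDNA; digest with HpaI 2h at 37 C; run capillary electrophoresis. Activity fitted both directions against DMSO.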

A short description of test [8]: ATG_TCF_b_cat_CIS: Attagene CIS-FACTORIAL HepG2 Assay for human T-Cell-Factor with beta-catenin (TCF/b-cat) (AID 2282965). As to conditions: HepG2 TCF/beta-catenin cis-reporter transcription, actives raise or lower the signal. The gist of the method: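 In this cis-format system, transfected HepG2 cells report endogenous transcription factor activity. Readout after 24 h exposure is reporter transcript abundance from RT-PCR and capillary electrophoresis, analysed for gain or loss of signal versus DMSO.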

Test [9] is described as follows: ATG_TAL_CIS: Attagene CIS-FACTORIAL HepG2 Assay for human TAL Basal Promoter (AID 2282966).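 Further: background control endpoint measuring basal TAL promoter reporter mRNA not a specific factor.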 As to conditions: HepG2 Attagene cis-factorial TAL promoter reporter; actives raise or lower the signal. The method, boiled down:
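Readout: reporter mRNA, fluorescence by CE. System: HepG2, transient multi-reporter transfection, endogenous TF activity. Exposure: 24 h. Analysis: bidirectional, DMSO-normalized; background control.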

For test [10], the target named is Transcription factor Sp1 (Homo sapiens) (UniProt P08047). Kind of test: ATG_Sp1_CIS: Attagene CIS-FACTORIAL HepG2 Assay for human Specificity Protein 1 (Sp1) (AID 2282961). As to conditions: HepG2 Sp1 cis-reporter transcription, actives raise or lower the signal. The method, boiled down: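 Read-out is reporter transcript level, measured by RT-PCR and fluorescent capillary electrophoresis after 24 h chemical treatment. System: transiently transfected HepG2 cells reporting endogenous transcription factor activity; gain or loss fitted against DMSO baseline.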
Chain of Transcription factor Sp1 (Homo sapiens) (P08047 whole entry, looked up): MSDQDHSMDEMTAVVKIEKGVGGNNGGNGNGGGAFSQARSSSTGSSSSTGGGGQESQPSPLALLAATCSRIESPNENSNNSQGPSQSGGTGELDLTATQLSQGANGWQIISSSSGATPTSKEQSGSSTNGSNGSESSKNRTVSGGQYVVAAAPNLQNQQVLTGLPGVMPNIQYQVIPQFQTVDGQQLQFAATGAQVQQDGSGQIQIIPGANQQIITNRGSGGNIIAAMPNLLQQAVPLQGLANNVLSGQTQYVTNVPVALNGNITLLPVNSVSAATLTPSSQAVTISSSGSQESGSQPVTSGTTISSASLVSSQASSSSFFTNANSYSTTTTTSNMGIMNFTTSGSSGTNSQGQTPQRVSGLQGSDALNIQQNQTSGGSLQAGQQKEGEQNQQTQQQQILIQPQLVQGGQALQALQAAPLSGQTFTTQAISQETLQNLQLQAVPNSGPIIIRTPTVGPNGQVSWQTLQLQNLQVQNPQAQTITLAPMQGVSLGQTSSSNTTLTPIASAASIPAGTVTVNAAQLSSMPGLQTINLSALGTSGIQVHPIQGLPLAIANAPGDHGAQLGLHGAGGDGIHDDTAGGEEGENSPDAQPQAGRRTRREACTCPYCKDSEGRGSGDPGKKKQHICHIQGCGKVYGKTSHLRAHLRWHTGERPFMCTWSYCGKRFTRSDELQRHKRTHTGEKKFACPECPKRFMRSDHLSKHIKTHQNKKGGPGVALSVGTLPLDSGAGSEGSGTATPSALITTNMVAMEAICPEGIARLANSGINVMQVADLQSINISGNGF

Chain of Signal transducer and activator of transcription 3 (Homo sapiens) (P40763 whole entry, looked up): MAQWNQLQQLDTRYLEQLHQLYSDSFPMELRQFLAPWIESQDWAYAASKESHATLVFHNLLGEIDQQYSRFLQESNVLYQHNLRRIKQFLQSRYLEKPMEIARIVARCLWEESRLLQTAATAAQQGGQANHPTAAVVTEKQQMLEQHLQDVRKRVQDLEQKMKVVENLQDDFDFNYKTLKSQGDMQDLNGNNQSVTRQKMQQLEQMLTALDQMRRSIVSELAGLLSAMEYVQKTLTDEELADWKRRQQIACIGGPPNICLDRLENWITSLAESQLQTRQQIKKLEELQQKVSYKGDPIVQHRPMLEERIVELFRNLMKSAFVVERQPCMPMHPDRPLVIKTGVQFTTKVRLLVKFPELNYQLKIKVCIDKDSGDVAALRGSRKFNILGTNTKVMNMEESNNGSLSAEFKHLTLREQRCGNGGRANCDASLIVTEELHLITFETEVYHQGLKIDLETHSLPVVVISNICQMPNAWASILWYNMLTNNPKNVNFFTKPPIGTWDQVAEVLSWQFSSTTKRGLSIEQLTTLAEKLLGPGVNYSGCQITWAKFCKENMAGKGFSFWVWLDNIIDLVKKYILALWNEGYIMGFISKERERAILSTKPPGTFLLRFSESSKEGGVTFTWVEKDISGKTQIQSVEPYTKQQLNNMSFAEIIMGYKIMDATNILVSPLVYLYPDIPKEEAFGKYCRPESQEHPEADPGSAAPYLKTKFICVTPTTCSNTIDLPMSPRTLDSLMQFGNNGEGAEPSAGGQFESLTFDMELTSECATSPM

The term AC50 denotes the midpoint of the concentration-response curve, whichever way the signal moves. With `O=C(CCl)Nc1ccccc1`, the half-maximal activity concentration (AC50) in test [1] is 33.4 µM (active); in test [2], 3.66 µM (active); in test [4] it was 32.9 µM (active); in test [5] it was 6.32 µM (active). The compound was classed as inactive in test [3], in test [6], in [7], in [8] and in [9].

For `Clc1cccc(Cl)c1Cl`, the compound was called inactive in test [1], in test [2], in test [3], in [4], in test [10] and in test [6]. In addition, the outcome in test [7], in [8] and in [9] was inactive.

Regarding `FC(F)OCC(F)(F)C(F)(F)F`, the result in test [1], in test [2], in test [3], in test [4], in test [5] and in [6] was inactive. Also, the result in test [7], in test [8] and in test [9] was inactive.

For the compound `CCN(CCO)CCO`, the AC50 in test [1] is 27.2 µM (active). Also, the outcome in [2], in test [3], in test [4], in test [10], in test [6] and in [7] was inactive. Also, the outcome in test [8] and in test [9] was inactive.

With `CCOC(=O)Cc1ccccc1`, the call in test [1], in test [2], in test [3], in [4], in test [5] and in test [6] was inactive. The compound was classed as inactive in test [7], in test [8] and in [9].

For `CCOP(=S)(OCC)SCSc1cc(Cl)ccc1Cl`, the call in test [1], in test [2], in test [3], in test [4], in test [10] and in test [6] was inactive. The call in test [7], in [8] and in test [9] was inactive.

For `C=CCCl`, the AC50 in test [1] is 100 µM (active). The call in test [2], in test [3], in test [4], in [10], in test [6] and in [7] was inactive. In addition, the call in test [8] and in test [9] was inactive.

As to `CN(C)CCN(C)C`, the call in test [1], in test [2], in test [3], in test [10], in [5] and in [6] was inactive. The call in test [7] and in test [8] was inactive.

For the compound `CCCCCCCCCCCCN(C)C`, the concentration at half-maximal activity (AC50) in test [1] was 58.6 µM (active); in [10], 53.2 µM (active); in [8] it was 48.4 µM (active); in [9] it was 51.4 µM (active). Moreover, the call in test [2], in [3], in test [4], in test [6] and in [7] was inactive.

For `O=C(NC(=O)c1c(F)cccc1F)Nc1cc(Cl)c(F)c(Cl)c1F`, the concentration at half-maximal activity (AC50) in test [1] is 20.2 µM (active). In addition, the result in [2], in test [3], in [4], in test [10], in test [6] and in [7] was inactive. Moreover, the compound was classed as inactive in test [8] and in test [9].

Take `c1cc[c]([Sb]([c]2ccccc2)[c]2ccccc2)cc1`: in test [1], the AC50 is 2.1 µM (active). For the same compound, the compound was called inactive in test [2], in [3], in [4], in test [5], in test [6] and in test [7]. The compound was called inactive in test [8] and in test [9].

Take `CCOC(=O)OC1=C(c2cc(C)ccc2C)C(=O)NC12CCC(OC)CC2` (stereo not given): the compound was called inactive in [1], in test [2], in [3], in test [10], in [5] and in [6]. Moreover, the call in test [7] and in [8] was inactive.

Take `CC(C)(C)c1ccccc1O`: the half-maximal activity concentration (AC50) in test [1] is 23.9 µM (active); in test [3], 160 µM (active); in [4] it was 100 µM (active); in test [5], 163 µM (active). Besides, the outcome in test [2], in test [6], in test [7], in [8] and in test [9] was inactive.

Take `N#CS`: the outcome in test [1], in test [2], in test [3], in test [4], in [5] and in [6] was inactive. The result in [7] and in test [8] was inactive.

`NC(=O)CCl`: the concentration at half-maximal activity (AC50) in test [1] was 27.2 µM (active). Besides, the result in test [2], in test [3], in test [4], in test [5], in [6] and in test [7] was inactive. Besides, the compound was classed as inactive in test [8] and in test [9].

For the compound `C=CCOC(F)(C(F)(F)F)C(F)(F)F`, the compound was classed as inactive in test [1], in test [2], in test [3], in [4], in test [5] and in [6]. In addition, the outcome in test [7], in test [8] and in test [9] was inactive.

As to `Nc1cccnc1`, in test [1], the AC50 was 40.2 µM (active). Moreover, the call in test [2], in test [3], in test [4], in test [10], in test [6] and in test [7] was inactive. For the same compound, the call in test [8] and in test [9] was inactive.

Turning to `Cc1cc(Cl)ccc1O`, the compound was called inactive in test [1], in [2], in test [3], in test [4], in [5] and in [6]. The result in test [7], in test [8] and in [9] was inactive.

Take `Cc1ccccc1OP(=O)(Oc1ccccc1)Oc1ccccc1`: the AC50 in test [1] is 0.236 µM (active); in test [5], 7.9 µM (active). Also, the call in test [2], in test [3], in test [10], in [6], in test [7] and in test [8] was inactive. Further, in [9], the outcome was inactive.

`C=C(C)[C@@H]1CC=C(C=O)CC1`: the AC50 in [1] was 9.25 µM (active). Moreover, the compound was called inactive in [2], in test [3], in [4], in test [6], in test [7] and in test [8].

With `O=C(NC(=O)c1c(F)cccc1F)Nc1ccc(Cl)cc1`, the call in [1], in [2], in test [3], in test [4], in test [5] and in test [6] was inactive. Also, the result in [7], in test [8] and in test [9] was inactive.

With `ClCCN1CCOCC1`, the compound was classed as inactive in [1], in test [2], in test [3], in [4], in [10] and in [6]. The compound was called inactive in test [7], in [8] and in test [9].

With `Cc1ccc(CCl)cc1`, the outcome in test [1], in [2], in [3], in test [10], in test [5] and in test [6] was inactive. The outcome in test [7], in test [8] and in test [9] was inactive.

Regarding `O=S(=O)(Oc1ccc(Cl)cc1)c1ccc(Cl)cc1`, the AC50 in test [1] was 5.87 µM (active). In addition, the call in test [2], in test [3], in test [10], in test [5], in test [6] and in test [7] was inactive. The compound was called inactive in [8] and in test [9].

On to `CC1(C)[C@H](/C=C2\CCSC2=O)[C@@H]1C(=O)OCc1coc(Cc2ccccc2)c1`, for which the results for the concentration at half-maximal activity (AC50) in test [1], in test [3] and in [7] were 0.143 µM (active), 24.8 µM (active) and 30.5 µM (active), respectively. For the same compound, the compound was called inactive in [2], in test [10], in test [5], in [6], in test [8] and in test [9].
